This passage reports z-score and composite z-score results from PubChem BioAssay.

Activity calls are given as the source filed them. Unless noted, how the calls were made is not given here.

Test [1] can be described thus: resazurin metabolic signal in HepG2 cells – cell-based, resazurin fluorescence, 24 h, PK04 Diversity Set, profiling panel (AID 1172). Further: test concentration not given here. The settings on record: HepG2 viability, higher = more signal. Background: Resazurin is reduced to fluorescent resorufin, in cell work by metabolically active cells.
Test [2] can be described thus: budding yeast growth changes without added modifier – OD600, strain BY4716, 24 h, basal condition, primary screen (AID 1173). Particulars: S. cerevisiae BY4716 growth, OD600, 24 h; higher = more signal, called active from +8 up or from −8 down.
Test [3] can be described thus: viability profiling in MM1S myeloma cells – cell-based, resazurin fluorescence, basal, 24 h, PK04 Diversity Set, profiling panel (AID 1174).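 Further: MM1S multiple myeloma cell line; test concentration not given here.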 Particulars: higher = more signal, called active from +8 up or from −8 down.
Test [4] concerns the target Dihydroorotate dehydrogenase (quinone), mitochondrial (Plasmodium falciparum (isolate 3D7)) (UniProt Q08210). Kind of test: inhibition of P. falciparum DHODH – biochemical, C-terminal His tag, absorbance 600 nm, primary screen (AID 1175).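 Further: recombinant parasite enzyme with a five histidine tag at its C terminus; test concentration not given here.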 Particulars: PfDHODH enzyme, DCIP absorbance 600 nm; higher = more signal, called active from +8 up or from −8 down.
The nature of test [5]: inhibition of PAO1 biofilm formation – strain PAO1, LB-PBS medium, absorbance 600 nm, primary screen (AID 1176). Further: test concentration not given here. Particulars: P. aeruginosa PAO1 growth/biofilm, A600, 12 h; higher = more signal.
Test [6] in a line: growth modulation of vineyard yeast isolate – strain RM11-1a, OD600, basal, 24 h, primary screen (AID 1177).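 Further: cultures grown under basal conditions with no added stressor; test concentration not given here.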 Particulars: S. cerevisiae RM11-1a growth, OD600, 24 h; higher = more signal, called active from +8 up or from −8 down.
The nature of test [7]: growth of efflux-deficient E. coli DRC39 – strain DRC39, OD650, 24 h, E. coli filamentation inducers, primary screen (AID 1178).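 Further: growth measured as culture turbidity by optical density at 650 nm; test concentration not given here.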 The settings on record: E. coli DRC39 acrAB, higher = more signal, called active from +8 up or from −8 down.
Test [8] in a line: growth of efflux-deficient E. coli DRC39 – strain DRC39, OD650, 48 h, E. coli filamentation inducers, primary screen (AID 1179).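 Further: screen aims at cell division blockers that make cells filament.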 The settings on record: E. coli DRC39 delta-acrAB growth, higher = more signal, called active from +8 up or from −8 down.
Test [9] is described as follows: viability profiling in RPMI8226 myeloma cells – cell-based, resazurin fluorescence, basal, 24 h, PK04 Diversity Set, profiling panel (AID 1180).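 Further: RPMI8826 multiple myeloma cell line at 5000 cells per well; test concentration not given here.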 The settings on record: higher = more signal.
In test [10] the target is E3 ubiquitin-protein ligase XIAP (Homo sapiens) (UniProt P98170). Kind of test: small molecules binding XIAP protein – biophysical, small-molecule microarray, fluorescence 635 nm, primary screen (AID 1181).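 Further: score merges 667 nm emission and signal to noise over triplicate slides.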 The settings on record: higher = more signal.
Chain of E3 ubiquitin-protein ligase XIAP (Homo sapiens) (P98170 whole entry, looked up): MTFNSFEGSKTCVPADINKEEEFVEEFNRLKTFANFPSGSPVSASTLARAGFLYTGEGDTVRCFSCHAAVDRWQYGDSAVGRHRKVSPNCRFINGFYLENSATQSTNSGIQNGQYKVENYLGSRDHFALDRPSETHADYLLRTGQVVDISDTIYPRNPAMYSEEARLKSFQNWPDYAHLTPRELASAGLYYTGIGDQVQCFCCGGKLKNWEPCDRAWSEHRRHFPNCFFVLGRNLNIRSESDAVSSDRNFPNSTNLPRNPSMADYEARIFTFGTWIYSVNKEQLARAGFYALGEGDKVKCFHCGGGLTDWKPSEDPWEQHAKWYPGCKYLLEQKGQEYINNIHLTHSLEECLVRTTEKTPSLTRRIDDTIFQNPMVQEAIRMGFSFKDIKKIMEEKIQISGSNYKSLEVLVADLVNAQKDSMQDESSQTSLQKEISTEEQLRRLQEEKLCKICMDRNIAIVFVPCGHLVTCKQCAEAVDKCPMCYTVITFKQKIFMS

Chain of Dihydroorotate dehydrogenase (quinone), mitochondrial (Plasmodium falciparum (isolate 3D7)) (Q08210 whole entry, looked up): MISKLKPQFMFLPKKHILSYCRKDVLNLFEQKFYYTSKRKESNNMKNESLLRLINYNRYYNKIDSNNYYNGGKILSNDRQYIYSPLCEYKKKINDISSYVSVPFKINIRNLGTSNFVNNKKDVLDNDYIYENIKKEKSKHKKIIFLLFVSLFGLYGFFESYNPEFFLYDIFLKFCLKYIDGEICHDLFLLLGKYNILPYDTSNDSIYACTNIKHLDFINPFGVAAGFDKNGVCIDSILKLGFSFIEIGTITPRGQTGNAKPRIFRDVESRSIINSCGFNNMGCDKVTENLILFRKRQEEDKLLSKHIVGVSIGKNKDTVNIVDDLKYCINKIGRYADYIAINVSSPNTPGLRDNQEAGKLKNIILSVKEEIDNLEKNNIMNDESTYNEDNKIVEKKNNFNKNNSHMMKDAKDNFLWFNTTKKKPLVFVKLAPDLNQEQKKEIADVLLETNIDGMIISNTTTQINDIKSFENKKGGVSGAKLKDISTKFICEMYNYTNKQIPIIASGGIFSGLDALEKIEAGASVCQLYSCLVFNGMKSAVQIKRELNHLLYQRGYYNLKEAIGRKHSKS

`C[N+](C)(C)CCCCNC(=O)[C@H]1C[C@H]2C(=O)N3CCC[C@H]3C(=O)N2[C@H]1c1ccc(O)cc1`: the z-score is 0.0897 in [1]; 1.06 (inactive) in [2]; -1.13 (inactive) in test [3]; 0.146 (inactive) in test [5]; 0.266 (inactive) in test [6]; 0.0346 (inactive) in test [7]. In addition, the values for the z-score in test [8] and in test [9] were -0.322 (inactive) and -0.977, respectively. Moreover, the composite z-score was -30.3 (active) in test [4] and 0.455 in [10].
`COC(=O)[C@@]1(Cc2ccc(OC)cc2)[C@H]2c3cc(C(=O)N4CCCC4)n(C[C@H](O)CO)c3C[C@H]2CN1C(=O)c1ccccc1`: the z-score in test [1] was -0.0006; in [2] it was 1.92 (inactive); in test [3] it was -0.579 (inactive); in [5], -0.306 (inactive); in test [6] it was 1.04 (inactive); in test [7], 0.305 (inactive). Also, the z-score in test [8] was 0.644 (inactive); in [9] it was -0.595. For the same compound, the composite z-score in test [4] was -0.475 (inactive); in [10] it was -0.0251.
On to `NC(=O)NCC#Cc1ccc2c(c1)[C@]1(C(=O)N2)[C@H](c2ccccc2OCCO)N2[C@H](c3ccccc3)[C@H](c3ccccc3)OC(=O)[C@H]2[C@@H]1C(=O)N1CCCCCCC1`, for which the z-score in test [1] is -0.0969; in test [2], -0.0475 (inactive); in [3] it was 0.755 (inactive); in test [5] it was 1.92 (inactive); in [6], 0.899 (inactive); in test [7] it was -0.315 (inactive). The z-score in test [8] is -0.127 (inactive); in test [9], 0.966. Further, the composite z-score was 0.417 (inactive) in test [4] and 0.202 in test [10].
Consider `COC(=O)c1nc2oc1CC[C@@H](CO)NC(=O)N(C)Cc1cn(nn1)C[C@H](Cc1ccccc1)NC2=O`, for which the z-score is 0.395 in test [1]; -7.59 (inactive) in test [2]; 0.456 (inactive) in test [3]; 0.113 (inactive) in test [5]; 0.219 (inactive) in [6]; 0.0613 (inactive) in test [7]. Further, the z-score in [8] was 0.72 (inactive); in test [9], 0.407. Moreover, the composite z-score in test [4] is -0.773 (inactive); in [10], -0.117.
On to `COc1ccc([Si](C)(C)[C@H]2[C@H](CC(=O)N3CCC[C@H]3CO)O[C@@]3(C(=O)N(c4ccccc4)c4ccccc43)[C@@H]2C)cc1`, for which the z-score in test [1] was 1.75; in test [2], -2.26 (inactive); in test [3], 1.55 (inactive); in [5] it was 0.826 (inactive); in test [6], -1.81 (inactive); in [7], 1.21 (inactive). The z-score in test [8] was 1.49 (inactive); in test [9], 0.843. Also, the composite z-score in [4] was 0.0873 (inactive); in test [10] it was -0.167.
Regarding `CC(C)(C)OC(=O)CC[C@@]1(C(=O)N2CCOCC2)N=C(c2ccc(OCCCO)cc2)O[C@@H]1c1ccccc1N=[N+]=[N-]`, the z-score in test [1] was 0.725; in test [2], 0.297 (inactive); in [3], -0.894 (inactive); in [5], -0.596 (inactive); in test [6] it was 1.1 (inactive); in test [7], 0.611 (inactive). Further, the z-score in test [8] is 1.52 (inactive); in test [9], 0.066. Besides, the results for the composite z-score in test [4] and in test [10] were 0.668 (inactive) and 0.205, respectively.
Turning to `CC(C)C(CO)N1C(=O)[C@@H]2[C@H]3C(=O)OCC=C[C@H]3OC23C=CCN(c2ccc4ccccc4c2)C(=O)[C@@H]13` (stereo not given in full), the z-score was -0.128 in [1]; 0.485 (inactive) in test [2]; 0.112 (inactive) in test [3]; -0.497 (inactive) in test [5]; 1.24 (inactive) in test [6]; 0.483 (inactive) in test [7]. Further, the values for the z-score in [8] and in test [9] were 0.347 (inactive) and 0.133, respectively. Besides, the values for the composite z-score in test [4] and in test [10] were 0.958 (inactive) and -0.0476, respectively.
As to `Cc1ccc(S[C@]2(C(=O)NCc3ccccc3)CC(=O)N(Cc3cc(C(F)(F)F)cc(C(F)(F)F)c3)[C@@H]2c2ccc(CO)cc2)cc1`, the z-score was -0.417 in test [1]; -0.248 (inactive) in [2]; 0.133 (inactive) in [3]; 0.711 (inactive) in [5]; 1.43 (inactive) in [6]; -0.244 (inactive) in test [7]. Moreover, the z-score in test [8] was -0.532 (inactive); in test [9], 0.14. Also, the composite z-score was 1.01 (inactive) in [4] and -0.228 in test [10].
On to `CCOC(=O)C1=CC[C@@H](c2ccccc2)N(S(=O)(=O)c2ccc(C)cc2)[C@H]1c1ccc(C#N)cc1`, for which the z-score was 0.162 in test [1]; 1.5 (inactive) in [2]; -0.116 (inactive) in test [3]; 0.381 (inactive) in test [5]; -0.299 (inactive) in test [6]; -0.604 (inactive) in [7]. Moreover, the z-score in test [8] was -0.288 (inactive); in test [9] it was -1.4. Besides, the composite z-score in test [4] was -0.0753 (inactive); in [10], 0.0123.
Turning to `COC(=O)c1c(CC[C@@H](CO)NC(=O)Nc2ncn[nH]2)oc(C(=O)Cc2ccccc2)c1C(=O)OC`, the z-score in test [1] was 0.172; in [2] it was -0.62 (inactive); in [3], 0.059 (inactive); in test [5] it was 0.55 (inactive); in test [6] it was -0.382 (inactive); in test [7], 0.536 (inactive). For the same compound, the z-score in test [8] was 0.434 (inactive); in [9] it was 0.36. For the same compound, the composite z-score in [4] is 0.593 (inactive); in test [10], -0.0952.
As for `CCCNC(=O)[C@@]1(C)c2ccccc2C(=O)N(Cc2cc(C(F)(F)F)cc(C(F)(F)F)c2)[C@H]1c1ccc(CO)cc1`, the z-score in [1] was 0.597; in test [2] it was -0.991 (inactive); in test [3], 0.526 (inactive); in [5], 0.882 (inactive); in [6], -0.563 (inactive); in test [7] it was 0.0099 (inactive). For the same compound, the z-score in test [8] is -0.161 (inactive); in test [9], 0.73. In addition, the results for the composite z-score in test [4] and in test [10] were -0.241 (inactive) and -0.212, respectively.
In the case of `O=c1cccc(-c2ccc3ccccc3c2)o1`, the z-score in [1] is -0.321; in [2], -16.1 (active); in test [3], 0.2 (inactive); in [5], -0.281 (inactive); in [6] it was -2.6 (inactive); in [7], 0.632 (inactive). In addition, the z-score was 0.159 (inactive) in test [8] and 0.37 in test [9]. Further, the composite z-score in [4] is -1.14 (inactive); in test [10] it was 0.0754.
As for `O=S(=O)(NCCCO)c1ccc(Br)cc1`, the z-score in [1] was 0.304; in test [2] it was -0.476 (inactive); in [3], 0.261 (inactive); in test [5], -0.236 (inactive); in test [6], -0.482 (inactive); in [7] it was 1.68 (inactive). Further, the results for the z-score in test [8] and in test [9] were 2.3 (inactive) and 0.461, respectively. For the same compound, the values for the composite z-score in [4] and in test [10] were -1.62 (inactive) and 0.0441, respectively.
